Data as given in PubChem BioAssay (NCATS).
Records with an inconclusive call do not appear. A number with no mark means an inactive call. The source made the active and inactive calls. Calls follow the shape of the dose curve; as a rule, active = well fitted inhibition curve with a large enough effect; inconclusive = small, poorly fitted or top-dose-only effect; inactive = no such curve, though single readings can be large or run the other way.

Molecular target: Tyrosine-protein kinase Yes (Homo sapiens) (UniProt P07947)
Assay: qHTS for small molecule inhibitors of Yes1 kinase: Primary Screen (AID 686947); also: nearly all actives have a fitted effect of over 60% in size;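 as to activity change, negative = inhibition: plate controls were DMSO with enzyme for no effect and no-enzyme DMSO wells for full effect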
Settings: Yes1 kinase biochemical qHTS inhibition; series mostly up to 76.9 µM; activity change, negative = inhibition: at the top concentration
Method in brief: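 ADP-Glo luminescence readout; final 4 nM Yes1, 0.1 mM ATP, 0.3 mg/mL poly(E4Y), Tris pH 7.5, MgCl2, DTT, Brij-35. 20 min compound preincubation, 60 min reaction at RT. Normalized to DMSO wells with and without enzyme.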
Potency is read from the fitted curve at half-maximal effect.

Chain of Tyrosine-protein kinase Yes (Homo sapiens) (P07947 whole entry, looked up): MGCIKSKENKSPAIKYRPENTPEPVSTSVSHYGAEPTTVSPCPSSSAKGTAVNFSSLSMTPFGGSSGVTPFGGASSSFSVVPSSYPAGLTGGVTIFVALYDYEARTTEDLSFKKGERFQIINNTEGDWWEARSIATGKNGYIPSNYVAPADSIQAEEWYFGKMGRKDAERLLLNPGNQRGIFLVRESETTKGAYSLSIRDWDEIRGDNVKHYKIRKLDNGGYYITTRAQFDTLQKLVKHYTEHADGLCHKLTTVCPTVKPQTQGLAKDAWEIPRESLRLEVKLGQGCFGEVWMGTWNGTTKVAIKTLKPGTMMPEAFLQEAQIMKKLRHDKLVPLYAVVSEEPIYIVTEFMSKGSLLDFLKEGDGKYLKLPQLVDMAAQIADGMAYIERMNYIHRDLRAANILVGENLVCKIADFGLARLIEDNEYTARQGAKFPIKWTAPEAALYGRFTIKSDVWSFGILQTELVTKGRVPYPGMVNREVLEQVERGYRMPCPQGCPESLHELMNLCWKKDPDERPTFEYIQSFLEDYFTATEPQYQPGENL

| SMILES | Potency | activity change, negative = inhibition |
| --- | --- | --- |
| COc1ccc(C2=N[C@H](c3ccc(Cl)cc3)[C@H](c3ccc(Cl)cc3)N2C(=O)N2CCNC(=O)C2)c(OC(C)C)c1 | 12200 nM (active) |  |
| CCCS(=O)(=O)Nc1ccc(F)c(C(=O)c2c[nH]c3ncc(-c4ccc(Cl)cc4)cc23)c1F | 1370 nM (active) |  |
| CS(=O)(=O)c1cccc(CNc2nc(Nc3ccc4c(c3)CCC(=O)N4)ncc2C(F)(F)F)c1 | 972 nM (active) |  |
| COc1ccccc1[C@H](c1cccc2ccccc12)[C@@](C)(C#N)C(=O)N1CCC(c2cccc(C(F)(F)F)c2)CC1 |  | 14.4% |
| COCCNCCCn1c(C(=O)CF)c(-c2ccc(C)cc2)c2c(N)ncnc21 |  | 2.68% |
| O=C(C=Cc1ccc(/C=C/C(=O)Nc2ccc(C3=NCCN3)cc2)cc1)Nc1ccc(C2=NCCN2)cc1 |  | 41% |
| CC[C@@H](C)[C@H](NC(=O)[C@H](CC1CCCCC1)NC(=O)c1ccno1)C(=O)N1CCC2(CCc3ccccc32)CC1 |  | -0.717% |
| COc1ccc(CC2=NN3C([C@@H](CCc4ccccc4)[C@@H](C)O)=NC(C)C3C(=O)N2)cc1OC (some centres not stated) |  | 0.678% |
| O=C(Nc1cccnc1)N1CCC(Cc2cccc(Oc3ccc(C(F)(F)F)cn3)c2)CC1 |  | 14.3% |
| CC(C)(N)C(=O)N[C@H](COCc1ccccc1)C(=O)N1CCC2(CC1)CN(S(C)(=O)=O)c1ccccc12 |  | 12.6% |
| CCOC(=O)N[C@@H]1CC[C@@H]2[C@@H](C1)C[C@H]1C(=O)O[C@H](C)[C@H]1[C@@H]2C=Cc1ccc(-c2cccc(F)c2)cn1 |  | 1.66% |
| CCOc1cc(N2CCC(O)CC2)ccc1Nc1ncc2c(n1)N(C)c1ccccc1C(=O)N2C |  | -14.7% |
| NC(=O)c1ccc(-c2nc(-c3ccc4c(c3)OCCO4)c(-c3ccccn3)[nH]2)cc1 |  | 66.2% |
| O=C(C1CC1)N1CC[C@@H](Cn2c(-c3ccc(-c4ccc5occc5c4)cc3)nc3cnccc32)C1 |  | 10% |
| Cc1n[nH]c(C)c1Cc1sc2c(c1C(=O)N1C[C@H](O)CO1)c(=O)n(C)c(=O)n2CC(C)C |  | 12.6% |
| Cc1ccc2c(c1)C(=O)[C@@]1(O)CCN(c3ccccc3)C1=N2 |  | -5.54% |
| Cc1cc(SCc2sc(-c3ccc(C(F)(F)F)cc3)nc2C)ccc1OCC(=O)O |  | -5.37% |
| CCN(CC)CCCC(C)Nc1nc(C)cc(Nc2ccc3nc(C)cc(N)c3c2)n1 (configuration not stated) |  | -8.83% |
| COCC(=O)NCC=Cc1ccc2ncnc(Nc3ccc(Oc4ccc(C)nc4)c(C)c3)c2c1 | 5470 nM (active) |  |

| SMILES | Potency | activity change, negative = inhibition |
| --- | --- | --- |
| OCCn1cc(-c2cnc3nnn(Cc4ccc5ncccc5c4)c3n2)cn1 |  | 84.1% |
| Cn1cnc2c(F)c(Nc3ccc(Br)cc3Cl)c(C(=O)NOCCO)cc21 |  | -5.63% |
| COc1ccc(-c2oc3cc(OC)ccc3c2C(=O)c2ccc(C#N)cc2)cc1 |  | 2.7% |
| CCOc1cc(C=C2C(=O)N(c3ccccc3)N=C2C)cc(Cl)c1OCC(=O)OC |  | -1.36% |
| O=C(O)CCc1ccc(NCc2cccc(Oc3ccccc3)c2)cc1 |  | -0.374% |
| COc1nc(-c2ccc3c(c2)OCO3)n(-c2ccc(NC(=O)CSc3ccccc3)cc2)n1 |  | -2.21% |
| Cc1cc(C=c2sc3nc4ccccc4n3c2=O)c(C)n1-c1ccccc1 |  | -17.7% |
| Cc1cc(-c2ccc(CC(=O)Nc3ccc(-c4cccnc4)cc3)cc2)ccn1 |  | 15.8% |
| COc1cccc2cc(-c3nc(C4CCC(C(=O)O)CC4)n4ncnc(N)c34)[nH]c12 (configuration not stated) | 68.8 nM (active) |  |
| CCCS(=O)(=O)Nc1ccc(F)c(C(=O)c2c[nH]c3ncc(Cl)cc23)c1F | 173 nM (active) |  |
| CCCn1c(=O)c2[nH]c(C34CC5CC3C[C@@H](C5)C4)nc2n(CCC)c1=O |  | -3.1% |
| CNCc1ccc(-c2[nH]c3cc(F)cc4c3c2CCNC4=O)cc1 | 308 nM (active) |  |
| CCn1c(-c2nonc2N)nc2cnc(Oc3cccc(NC(=O)c4ccc(OCCN5CCOCC5)cc4)c3)cc21 |  | 3.66% |
| Cc1c(CN2CCN(C(=O)C(C)C)CC2)sc2c(N3CCOCC3)nc(-c3cnc(N)nc3)nc12 | 244 nM (active) |  |
| CCOC(=O)C1=C[C@@]2(CC)CCCN3CCc4c(n1c1ccccc41)[C@H]32 |  | -2.12% [at 47.8 µM] |
| Nc1cccc(S(=O)(=O)N2CCCN(S(=O)(=O)c3ccc4c(c3)OCCO4)CC2)c1 |  | -1.09% |
| CNC(=O)c1ccc(N2C(=S)N(c3ccc(C#N)c(C(F)(F)F)c3)C(=O)C2(C)C)cc1F |  | -3.72% |
| c1ccc(-c2nn3c(c2-c2ccnc4cc(OCCN5CCOCC5)ccc24)CCC3)nc1 | 8670 nM (active) |  |
